Sampled rows, rich in hits. Any-hit rate of the full collection: about 4.1%.
PK Bst = alters activity of Bacillus stearothermophilus pyruvate kinase; purified pyruvate kinase, luminescence ATP production; ribose 5-phosphate activator present at AC10; Potency, µM; 1.2% of 51,000 active; AID 361; in the data active = potency below about 11 µM; inconclusive = mostly about 12 µM to 25 µM;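 the screen sought inhibitors and activators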;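 note: scaled between full activation by ribose 5 phosphate and full inhibition by luteolin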
GBA activity = modulators of human glucocerebrosidase. P04062. purified enzyme, resorufin glucoside fluorescence (screen aimed at inhibitors), 20 min. Potency, µM. 1.1% of 48,000 active; in the data active = potency below about 15 µM; inconclusive = mostly about 16 µM to 33 µM;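 note: the screen sought inhibitors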
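Wild-type enzyme at 0.2 nM final in 50mM citric acid/KH2PO4, 10mM sodium taurocholate, 0.01% tween-20, pH 5.9, with resorufin beta-D-glucopyranoside at 30 uM final. Compounds titrated, 20 min at RT, red fluorescence read; AC50 from titration.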
TSHR agonist = activates the human thyroid stimulating hormone receptor; P16473; HEK293-CNG-TSHR cells (CNG channel as cAMP sensor), membrane potential dye, cAMP; Potency, µM (highest dose often 57.1 µM), for the others: top-dose activation, most hits filed as activators; 0.48% of 73,000 active; AID 926; active = well fitted activation curve with a large enough effect in the main read-out, with a control signal flat, not every such curve was filed as active; inconclusive = small, poorly fitted or top-dose-only effect, or a change in a side signal; inactive = no such curve, though single readings can be large or run the other way; % of control where 0% means no effect;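 note: the control signal comes from parental cells without the receptor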
Target sequence (P16473 whole entry, looked up): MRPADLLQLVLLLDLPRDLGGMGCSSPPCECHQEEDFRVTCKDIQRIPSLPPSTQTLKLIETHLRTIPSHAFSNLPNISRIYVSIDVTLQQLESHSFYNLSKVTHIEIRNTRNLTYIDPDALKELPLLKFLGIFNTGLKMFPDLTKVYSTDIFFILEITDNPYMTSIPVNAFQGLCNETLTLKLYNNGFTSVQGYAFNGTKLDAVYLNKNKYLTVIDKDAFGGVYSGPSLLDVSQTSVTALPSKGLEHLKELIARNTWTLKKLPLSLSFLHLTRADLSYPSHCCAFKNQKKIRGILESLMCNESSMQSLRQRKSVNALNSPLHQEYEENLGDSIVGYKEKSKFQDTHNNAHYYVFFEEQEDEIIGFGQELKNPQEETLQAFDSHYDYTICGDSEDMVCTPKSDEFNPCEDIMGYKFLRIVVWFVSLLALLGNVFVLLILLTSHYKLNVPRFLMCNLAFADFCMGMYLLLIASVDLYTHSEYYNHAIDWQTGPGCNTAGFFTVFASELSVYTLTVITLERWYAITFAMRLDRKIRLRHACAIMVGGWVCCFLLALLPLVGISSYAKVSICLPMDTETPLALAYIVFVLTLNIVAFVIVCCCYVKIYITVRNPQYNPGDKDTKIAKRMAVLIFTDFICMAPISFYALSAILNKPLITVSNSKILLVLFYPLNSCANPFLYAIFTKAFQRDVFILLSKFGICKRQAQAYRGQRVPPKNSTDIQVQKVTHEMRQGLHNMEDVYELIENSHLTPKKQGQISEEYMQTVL
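HEK 293 cells stably expressing TSHR and a cAMP-gated CNG channel; parental CNG-only cells as counterscreen. Cells preloaded 60 min with membrane potential dye plus 100 uM RO 20-1724, then compound 30 min; fluorescence read at 590 nm.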
Ub-GFP proteasome = inhibits proteasome, raising ubiquitin-GFP reporter fluorescence; 67,000 tested, under 10 active; Ubiquitin-GFP reporter cells, proteasome inhibition, GFP fluorescence; response scale: untreated = 0%, 10 µM MG-132 = 100%; AID 526; Potency, µM (titrated, usually from 45.9 µM), for inactives: top-dose activation (GFP accumulation), hits mostly activators; active = well fitted activation curve with a large enough effect, not every such curve was filed as active; inconclusive = small, poorly fitted or top-dose-only effect, or another doubt; inactive = no such curve, though single readings can be large or run the other way
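Proteasome blockade was scored as a rise in GFP-expressing U2OS cells carrying a ubiquitin(G76V)-GFP construct, imaged after 4 hr compound treatment at 37 °C across a 46 uM–2.9 nM series.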
USP2a inh = inhibitors of human ubiquitin-specific protease USP2a. O75604. USP2a enzymatic assay, qHTS inhibition. Potency, µM (top dose mostly 38.3 µM), for inactives: top-dose activity change, negative = inhibition, most hits filed as inhibitors. 0.1% of 60,000 active; note: nearly all actives have a fitted effect of over 60% in size
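USP2 core (20 nM final) was preincubated with compound for 30 min at RT in 20 mM Tris-HCl pH 8.0, 2 mM CaCl2, 2 mM beta-mercaptoethanol; Ub-PLA2 (20 nM) plus NBD C6-HPC (20 uM) then added, fluorescence read after 2.5 h.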
HEK293 cAMP cs = raises cAMP in parental HEK293 cells, TSHR agonist counter-screen. Potency, µM (highest dose often 57.1 µM), inactives show at the top dose activation, most hits filed as activators. parental HEK293 CNG cAMP sensor, membrane potential fluorescence. AID 938. 2.5% of 73,000 active; note: % of control where 0% means no effect; nearly all actives have a fitted effect of over 55% in size
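Parental HEK 293 cells stably expressing a modified CNG channel (no TSHR) report cAMP rise as membrane depolarization. Membrane potential dye with 100 uM RO 20-1724 was loaded for 60 min at room temperature, then compound added for 30 min; fluorescence read at 590 nm.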
* marks the source's active call; other numbers are inactive results; ? = inconclusive; . = not tested or not shown; [ ] = dose if it differs, or a comment. Unless noted, calls come from the whole dose curve; as a rule, active = well fitted curve in the direction sought with a large enough effect; inconclusive = small, poorly fitted or top-dose-only effect, or another doubt; inactive = no such curve, though single readings can be large; an effect the other way counts as inactive or inconclusive. Potency is the fitted concentration of half-maximal effect.

SMILES	PK Bst	GBA activity	TSHR agonist	Ub-GFP proteasome	USP2a inh	HEK293 cAMP cs
Cc1cccc(NC(=O)c2cc3ccccc3o2)c1	?	>76.9	?	6.0%	7.2%	25.1µM*
CCN(CC)CCCC(C)NC(=O)c1ccc(Cc2nc3ccccc3[nH]2)cc1 (centres undefined)	.	.	1.5%	.	.	-16.0%
CCCn1c(N2CCN(C(=O)N3CCCCC3)CC2)nc2ccccc21	>57	.	1.3%	-5.2%	.	16.7%
COc1ccc(N(CC(=O)Nc2cccc(C)c2)S(=O)(=O)c2c(C)n[nH]c2C)cc1	>57	>76.9	-6.0%	-6.6%	41.9%	5.4%
CSc1ncnc2nc[nH]c12	.	.	-0.7%	-0.7%	.	1.1%
CCCC/C=C/C(NC(=O)CCc1ccccc1)c1ccccc1 (centres undefined)	.	.	?	.	.	10µM*
C=C(C)C(N)=O	.	.	4.2%	.	.	-1.6%
Cc1ccccc1-c1cncnc1NCc1cccs1	.	.	?	-2.8%	9.1%	15.8µM*
COC(=O)c1cc2occc2n1CC(=O)Nc1cc(OC)cc(OC)c1	>57	?	-0.9%[11.4 µM]	9.9%	4.0%	2.1%
COc1cccc(-c2ccc3ncnc(N(C)C)c3c2)c1	.	.	?	2.4%	65.3%	25.1µM*
FC(F)(F)c1cc(-c2ccccc2)nc(N2CCCCC2)n1	>57	>76.9	7.7%	-2.3%	-10.6%	4.2%
c1ccc(-c2nc(N3CCCCCC3)c3ccccc3n2)nc1	>57	>76.9	?	-3.3%	23.4%	?
C=CCOC(=O)C1=C(C)NC(SC)=C(C#N)C1c1ccc(OCC)cc1 (centres undefined)	>57	?	0.501µM*	-2.6%	-16.0%	15.3%
CCCOc1ccc(-c2nc(C#N)c(N3CCN(CC)CC3)o2)cc1	5.78*	?	.	0.0%	24.1%	30.6%
O=c1cc(-c2ccccc2)c2ccccc2[nH]1	>57	>76.9	9.6%	-4.3%	-3.2%	-2.1%
Cc1ccc2[nH]c(=O)c(CN(Cc3nnnn3Cc3ccccc3)C3CCCC3)cc2c1	>11.4	>76.9	19.8%	1.8%	0.4%	-8.1%
CC1CCN(CCCNC(=O)c2coc3nc4ccccc4nc23)CC1	>57	>76.9	4.0%	3.6%	10.6%	1.8%
Nc1nc(C(=O)O)c(N=Nc2ccccc2)c(=O)[nH]1	.	.	1.5%[11.4 µM]	-6.2%[9.17 µM]	.	16.1%[11.4 µM]
CCC(=O)N1CCc2cc(OC)c(OC)cc2C1COc1ccc(C(=O)OC)cc1 (centres undefined)	>57	>76.9	?	1.0%	10.4%	?
COC(=O)c1c(C)[nH]c(C(=O)COC(=O)Cc2ccc3c(c2)OCCO3)c1C	>57	14.6*	?	0.9%	23.5%	?
CCc1cc(C(C)=O)c(O)cc1OCCCCCC(C)(C)c1nn[nH]n1	.	.	?	.	.	20µM*
O=c1c(-c2ccc(Cl)cc2)nc2cnc(N3CCNCC3)nc2n1-c1ccccc1	.	.	0.9%	-4.8%	213.6%	-12.9%
O=C(O)CNC(=O)[C@@H](CS)Cc1ccccc1	.	.	-1.6%[25.6 µM]	10.1%[20.5 µM]	-2.9%[17.1 µM]	8.2%[25.6 µM]
Brc1ccccc1-c1nnc(CSc2nnnn2-c2ccccc2)o1	>11.4	.	-1.9%[11.4 µM]	-9.7%	9.1%	20.5%
N#Cc1nc(-c2ccc(OCc3ccccc3)cc2)oc1NCCCn1ccnc1	4.28*	?	-13.2%	-1.5%	24.7%	-10.5%
SMILES	PK Bst	GBA activity	TSHR agonist	Ub-GFP proteasome	USP2a inh	HEK293 cAMP cs
Cc1cc(NC(=O)c2cc(-c3ccccn3)nc3ccccc23)no1	>57	>76.9	24.8%	1.7%	19.8%	18.1%
Cc1noc(C)c1COC(=O)c1cccc(S(=O)(=O)N2CCCCCC2)c1	>57	>76.9	?	-2.0%	11.4%	20µM*
CCOC(=O)c1c(C)oc2cc(Br)c(O)c(Br)c12	.	.	25.1µM*	14.7%	.	11.0%
Cn1c(-c2ccc(Br)o2)nc2ccccc21	?	>76.9	?	.	7.7%	?
Cc1ccc(OCCn2c(NC(=O)c3ccco3)nc3ccccc32)cc1	>57	>76.9	?	-8.3%	52.9%	15.8µM*
CCCCNc1nc2ccccc2n1CC(=O)N1CCc2ccccc2C1	>57	>76.9	?	-3.4%	7.2%	2µM*
Cc1[nH]c2ccc(F)cc2c(=O)c1SC(F)(F)C(F)F	>57	9.46*	-2.3%[11.4 µM]	0.0%	-6.4%	2.5%
CCc1ccc(-c2nnn(CCC(=O)OC)n2)cc1	.	>76.9	?	1.3%	-1.4%	7.94µM*
CCSc1nnc(-c2cccc(S(=O)(=O)N(CC)CC)c2)n1Cc1ccccc1	>57	>76.9	?	-1.1%	6.8%	15.8µM*
COc1ccc(Cn2nnnc2C(c2cccs2)N2CCN(c3ccccc3)CC2)cc1 (centres undefined)	>57	>76.9	?	-7.5%	4.4%	?
O=c1[nH]c(=O)n([C@@H]2C[C@H](O)[C@H](CO)O2)cc1C(F)(F)F	.	.	-5.8%[25.6 µM]	7.7%[20.5 µM]	-0.4%[17.1 µM]	0.6%[25.6 µM]
CN(C)Cc1ccccc1-c1cncnc1NCc1cccs1	.	.	6.5%	0.9%	-13.6%	5.9%
CCOC(=O)CSc1nc2cc(OC)ccc2cc1C#N	>57	>76.9	13.9%	18.0%	83.0%	29.3%
CCc1c(C#N)c(SCc2c(C)noc2C)nc2c1C(=O)CC(C)(C)C2	>57	>76.9	?	7.9%	-11.6%	12.6µM*

From PubChem
